Data published in ChEMBL document CHEMBL4513146, “CO-ADD screening of Karazin Kharkiv National University (Ukraine) compounds”.
Measured potencies and affinities stand elsewhere.

Columns and labels:
[1] = test system: Klebsiella pneumoniae; conditions: Concentration 32 ug.mL-1;; ASSAY_TEST Inhibition of Bacterial Growth; detection method Absorption (OD600); MEDIA CAMHB; plate type 384well; NBS; CORNING #3640; time 18 hr
[2] = test system: Candida albicans; conditions: Concentration 32 ug.mL-1; ASSAY_TEST Inhibition of Fungal Growth; detection method Absorption (OD530)
[3] = test system: Cryptococcus neoformans; conditions: Concentration 32 ug.mL-1; ASSAY_TEST Inhibition of Fungal Growth; detection method Resazurin; Absorption (OD600-OD570); plate type 384well; NBS; CORNING #3640

SMILES	Inhibition [1]	Inhibition [2]	Inhibition [3]
COc1cc(OC)c(NC(=O)Cn2nc3c(Oc4cccc(C)c4C)nccn3c2=O)cc1Cl	8.97%	0.16%	-9.4%
CCC(C)NC(=O)Cn1nc2n(CCC(C)C)c(=O)c3sccc3n2c1=O (stereo not given)	0.17%	-2.39%	-17.2%
O=C(Cn1nc2c(Sc3cccc(F)c3)nccn2c1=O)Nc1ccc(Br)cc1	4.85%	1.59%	-3.57%
CCC(C)NC(=O)Cn1nc2n(Cc3cccs3)c(=O)c3sccc3n2c1=O (stereo not given)	6.55%	0.06%	-19.39%
CCCCN(C)c1ccc2nnc(CCc3nc(-c4ccc(C(F)(F)F)cc4)no3)n2n1	5.43%	2.75%	-13.06%
CC(=O)c1ccc(NC(=O)Cn2nc3ccc(-c4ccccc4)nn3c2=O)cc1	10.95%	2.61%	-13.06%
Cc1ccc(-c2ccc3nn(Cc4ccc(F)cc4Cl)c(=O)n3n2)cc1C	16.15%	-0.6%	-24.45%
O=C(Cn1nc2c(Sc3ccccc3)nccn2c1=O)Nc1ccc(Br)cc1F	9.23%	5.59%	-9.93%
Cc1nnc2ccc(S(=O)(=O)N(Cc3ccccc3F)c3ccc(F)cc3)cn12	5.62%	1.21%	-9.05%
COc1ccc(NC(=O)Cn2nc3nc(N4CCCCCC4)ccn3c2=O)cc1Cl	8.5%	2.73%	-7.14%
CCc1ccc(NC(=O)Cn2nc3c(Sc4ccccc4)nccn3c2=O)cc1	6.05%	4.46%	-8.51%
O=C(CSc1nnc2c(=O)n(-c3cccc(F)c3)ccn12)Nc1ccc(Br)cc1	9.48%	6.65%	-9.7%
CCc1ccc(N(Cc2ccccc2)S(=O)(=O)c2cccn3c(C)nnc23)cc1	5.96%	-1.36%	-9.98%
CCOc1ccc(C(=O)Cn2nc3n(Cc4ccccc4OC)c(=O)c4sccc4n3c2=O)cc1	8.36%	6.12%	-29.81%
Cc1cc2nn(CC(=O)NCc3ccccc3)c(=O)n2c(Nc2ccc(C)c(F)c2)n1	12.56%	6.49%	-3.12%
O=C(Cn1nc2c(N3CCOCC3)nccn2c1=O)NCc1ccc(F)cc1	12.27%	2.87%	-8.56%
COc1ccc(CNC(=O)Cn2nc3c(N4CCN(c5ccccc5C)CC4)nccn3c2=O)cc1	-11.16%	37.75%	-4.67%
N#Cc1ccc(NC(=O)CSc2nnc3c4cc(-c5ccc(F)cc5)nn4ccn23)cc1	11.54%	18.84%	-16.45%
Cc1nnc2c(=O)n(CC(=O)Nc3ccc(Cl)cc3F)c3ccccc3n12	7.95%	0.4%	-18.26%
COc1cc(NC(=O)Cn2nc3c(N4CCCC(C)C4)nccn3c2=O)cc(OC)c1 (stereo not given)	5.76%	3.21%	-46.51%

SMILES	Inhibition [1]	Inhibition [2]	Inhibition [3]
CCC(C)NC(=O)Cn1nc2ccc(SCc3ccc(Cl)cc3)nn2c1=O (stereo not given)	12.21%	3.51%	-20.85%
Cc1ccc(NC(=O)Cn2nc3c4cc(-c5ccc(C)c(C)c5)nn4ccn3c2=O)c(C)c1	-6.92%	-0.38%	-15.91%
CC(C)c1ccc(N(Cc2cccc(Cl)c2)S(=O)(=O)c2cccn3cnnc23)cc1	-3.32%	3.48%	-7.96%
COc1ccc(NC(=O)C(C)Sc2nnc3c(=O)n(-c4ccc(C)c(C)c4)ccn23)cc1 (stereo not given)	12.32%	-1.2%	-9%
Cc1ccc(F)cc1NC(=O)CSc1nc2ccccc2n2c(C(C)C)nnc12	9.62%	0.82%	-18.14%
CC(C)CCNC(=O)Cn1nc2n(CC(C)C)c(=O)c3sccc3n2c1=O	9.99%	-0.63%	-16.87%
CCc1nnc2c(=O)n(CC(=O)Nc3ccc(NC(C)=O)cc3)c3ccccc3n12	5.97%	5.77%	-14.46%
Cc1ccc(Oc2nc3ccccc3n3c(=O)n(CC(=O)Nc4cccc(C(F)(F)F)c4)nc23)cc1	8.2%	1.82%	-21.42%
O=C(Cn1nc2c(SC3CCCCC3)nccn2c1=O)N1CCN(c2ccc(F)cc2)CC1	10.98%	0.3%	-4.89%
Cc1ccc(C)c(Cn2nc3ccc(-c4ccc(C)c(C)c4)nn3c2=O)c1	12.73%	1.53%	-14.79%
CCOc1ccc(NC(=O)Cn2nc3c4cc(-c5ccc(Cl)cc5)nn4ccn3c2=O)cc1	10.46%	5.03%	-14.66%
Cc1nnc2ccc(S(=O)(=O)N(Cc3cccc(F)c3)c3cccc(F)c3)cn12	2.6%	1.95%	-8.19%
O=C(Cn1nc2c(Sc3cccc(F)c3)nccn2c1=O)Nc1cccc(C(F)(F)F)c1	14.77%	-0.63%	-9.77%
CCCn1c(=O)c2sccc2n2c(CCC(=O)NC(C)C34CC5CC(CC(C5)C3)C4)nnc12 (stereo not given)	1.34%	7.2%	-25.73%
COc1cccc(-n2ccn3c(SCC(=O)N4CCN(c5ccccc5F)CC4)nnc3c2=O)c1	17.26%	0.16%	-10.18%
COc1ccc(-n2ccn3c(-c4cccc([N+](=O)[O-])c4)nnc3c2=O)cc1	3.7%	0.19%	-14.9%
COC(=O)c1ccc(NC(=O)Cn2nc3c(Oc4ccccc4)nccn3c2=O)cc1	-0.72%	3.86%	-10.09%
CCOc1ccc(-n2ccn3c(SCC(=O)Nc4ccc(Cl)cc4)nnc3c2=O)cc1	5.78%	3.69%	-6.67%
COc1ccc(CN(c2cc(C)cc(C)c2)S(=O)(=O)c2cccn3cnnc23)cc1F	-0.72%	0.54%	-10.15%
Cc1ccc(Sc2nccn3c(=O)n(CC(=O)N4CCN(c5ccccc5F)CC4)nc23)c(C)c1	9.62%	0.22%	-25.75%

SMILES	Inhibition [1]	Inhibition [2]	Inhibition [3]
CCc1ccc(Cn2c(=O)c3sccc3n3c(SCc4cccc(C(F)(F)F)c4)nnc23)cc1	8.34%	1.88%	-21.14%
COc1ccccc1-n1ccn2c(SCc3cccc(F)c3)nnc2c1=O	7.21%	2.05%	-9.16%
Cc1cc(C)c(NC(=O)Cn2nc3ccc(Sc4cccc(F)c4)nn3c2=O)c(C)c1	1.06%	2.95%	-10.61%
Cc1ccc(NC(=O)Cn2nc3c(Oc4cccc(C)c4C)nccn3c2=O)c(Br)c1	10.09%	-2.33%	-8.9%
CCCCn1c(=O)c2sccc2n2c(=O)n(CC(=O)c3ccc(C)cc3C)nc12	10.99%	-0.48%	-20%
COc1cccc(-n2ccn3c(SCC(=O)Nc4ccc(Br)cc4)nnc3c2=O)c1	-3.95%	5.78%	-9.82%
CCc1nnc2c(SCC(=O)Nc3ccc(Br)cc3)nc3ccccc3n12	-1.42%	31.58%	-6.67%
COc1ccc(NC(=O)Cn2nc3c(Oc4cccc(OC)c4)nccn3c2=O)cc1	3.68%	3.75%	-7.1%
O=C(Cn1nc2c(SCc3ccc(Cl)cc3)nccn2c1=O)Nc1ccccc1F	4.91%	1.79%	-4.96%
O=C(Cn1nc2n(Cc3ccc(F)cc3)c(=O)c3ccccc3n2c1=O)Nc1ccc2c(c1)OCO2	8.5%	5.19%	-6.14%
COc1cccc(-n2ccn3c(SCC(=O)c4cc(C)ccc4C)nnc3c2=O)c1	13.22%	5.19%	-12.08%
CCCCOc1ccc(-c2cc3c4nnc(SCC(=O)Nc5ccc(C)c(C)c5)n4ccn3n2)cc1	4.46%	-1.19%	-6.11%
O=S(=O)(Nc1ccc2c(c1)OCCO2)c1ccc2nncn2c1	12.24%	2.83%	-7.84%
CCCNC(=O)Cn1nc2n(Cc3ccco3)c(=O)c3sccc3n2c1=O	8.71%	5.01%	-16.3%
Cc1cc(C)cc(NC(=O)Cn2nc3n(C)c(=O)c4c(c(-c5ccccc5)cn4C)n3c2=O)c1	6.43%	0.06%	-5.54%
COc1cccc(NC(=O)Cn2nc3c4c5c(sc4ncn3c2=O)CCCC5)c1	10.28%	6.83%	-22.51%
CCOc1ccc(NC(=O)CSc2nnc3c(=O)n(-c4ccc(OCC)cc4)ccn23)cc1	13.96%	2.39%	-11.05%
COc1ccc(NC(=O)Cn2nc3ccc(Sc4ccccc4)nn3c2=O)cc1	3.54%	3.37%	-9.77%
COc1ccccc1N1CCN(C(=O)Cn2nc3ccc(-c4ccc(Cl)cc4)nn3c2=O)CC1	12.66%	-1.54%	-12.15%
COc1cc(OC)c(NC(=O)Cn2nc3ccc(-c4ccc(C)c(C)c4)nn3c2=O)cc1Cl	7.84%	1.07%	-20.51%
